The source of these data is PubChem BioAssay (Tox21).

Several values for one entry are separate records, joined by “and”; a condition that tells them apart may be missing. Equal values may be shown once. Results filed as inconclusive are left out. Entries that show only a call come without a potency. Activity calls are given as the source filed them. Calls come from the whole dose curve; as a rule, active = well fitted cell-killing curve with a large enough effect in the repeat runs; inconclusive = weak or mixed curves, or effect the other way; inactive = flat fitted curve, though single readings scatter.
Potency is the fitted concentration of half-maximal effect.

The first test can be described thus: cAMP Responsive Elements (CRE) small molecule antagonists, cell-based qHTS assay: qHTS cell viability counter screen (AID 2060913). Note: nearly all actives have a fitted effect of over 40% in size. Conditions: CRE-bla HEK293T viability, CellTiter-Glo luminescence, 5 h; series mostly up to 92.4 µM. The method in brief: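 Cytotoxicity read in the same wells as the CRE-bla HEK293T antagonist assay: after 3 h compound with 0.25 uM NKH477 final and 2 h beta-lactamase substrate, CellTiter-Glo luminescence measured.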
In the case of `O=C(O)Cn1c(=O)n(Cc2ccc(Br)cc2F)c(=O)c2ccc(Cl)cc21`, the Potency entry was “inactive”.

Regarding `CCOC(=O)C(Br)c1ccccc1` (stereo unspecified), the Potency result is “inactive”.

Turning to `COc1cc2nc(N(C)CCCNC(=O)C3CCCO3)nc(N)c2cc1OC` (stereo unspecified), the Potency result was “inactive”.

As for `Cc1cccc(C)c1OCC(C)N` (stereo unspecified), the Potency entry was “inactive”.

With `O=C(c1ccccc1)C1CCC1`, the Potency result is “inactive”.

Turning to `O=C(N/N=C/c1ccc([N+](=O)[O-])o1)c1ccc(O)cc1`, the Potency result is “inactive”.

Take `CC(C)=O`: the Potency result is “inactive”.

With `Cc1ccc(Cl)c(N)c1Cl`, the Potency entry is “inactive”.

For `CC/C=C/CCCCCCCCCCOC(C)=O`, the Potency result is “inactive”.

Turning to `CCCCCCCCCCCCc1ccccc1O`, the Potency was 53.8 µM (active) and 32 µM (active).

On to `C=COCC1CCC(CO)CC1` (stereo unspecified), for which the Potency entry was “inactive”.

With `Cc1ccc2c(Br)cc(Br)c(O)c2n1`, the Potency entry was “inactive”.

On to `CC(CNC1CCCCC1)OC(=O)c1ccccc1` (stereo unspecified), for which the Potency result was “inactive”.

In the case of `C[C@@H]1CN(CCCn2c3ccccc3c3ccccc32)C[C@H](C)N1`, the Potency entry was “inactive”.

Take `Oc1ccc(C2CNCCc3c2cc(O)c(O)c3Cl)cc1` (stereo unspecified): the Potency entry was “inactive”.

For `CC(C)CCCCCCCOC(=O)c1ccc(C(=O)OCCCCCCCC(C)C)c(C(=O)OCCCCCCCC(C)C)c1`, the Potency result is “inactive”.

A short description of the next test: cAMP Responsive Elements (CRE) small molecule agonists, cell-based qHTS assay: qHTS cell viability counter screen (AID 2060914). Note: nearly all actives have a fitted effect of over 50% in size. Conditions: CRE-bla HEK293T viability, CellTiter-Glo luminescence, 5 h; series mostly up to 92.4 µM. The method in brief: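 Luminescence read-out (CellTiter-Glo, 30 min RT) of ATP-based viability in CRE-bla HEK 293T cells, run in the same wells as the β-lactamase reporter assay after 3 h compound treatment at 37 °C.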
Take `CCCC(C)CCC(C)=O` (stereo unspecified): the Potency entry is “inactive”.

Consider `O=C(c1ccccc1)c1ccc(O)cc1`, for which the Potency entry was “inactive”.

On to `O=C(O)Cn1c(C(=O)Nc2nc(-c3ccccc3Cl)cs2)cc2ccccc21`, for which the Potency result is “inactive”.

Regarding `c1ccc(CC2=NCCN2)cc1`, the Potency result was “inactive”.

With `CNC(=O)c1cnn(-c2nc(N)c3ncn([C@@H]4O[C@H](CO)[C@@H](O)[C@H]4O)c3n2)c1`, the Potency entry was “inactive”.

On to `Cc1c(F)cc2c(=O)c(C(=O)O)cn3c2c1CCC3C` (stereo unspecified), for which the Potency result is “inactive”.

Turning to `COC(=O)CCCC(=O)OC`, the Potency result is “inactive”.

Regarding `Cc1ccc(S(=O)(=O)O)c(C)c1`, the Potency result is “inactive”.

Turning to `Nc1ncnc2nc[nH]c12`, the Potency result is “inactive”.

For the compound `CCOC(=O)OCC`, the Potency entry is “inactive”.

Take `NS(=O)(=O)c1cc(C(=O)NN2C[C@H]3[C@H]4CCC(C4)[C@H]3C2)ccc1Cl`: the Potency entry is “inactive”.

Regarding `CC1(N)CCC(C(C)(C)N)CC1` (stereo unspecified), the Potency result is “inactive”.

Turning to `CC(C)NCC(O)COc1cccc2ccccc12` (stereo unspecified), the Potency entry was “inactive”.

As to `Clc1ccc2c(c1)CCc1cccnc1C2=C1CCNCC1`, the Potency result was “inactive”.

For the compound `C1=CCC2CC=CC2C1` (stereo unspecified), the Potency entry is “inactive”.

For `CCOC(=O)c1ccc(C2CCC(NC[C@H](O)COc3ccc(O)c(NS(C)(=O)=O)c3)CC2)cc1` (stereo partly specified), the Potency result is “inactive”.

As for `CCCCOCCOCCOCCCC`, the Potency entry was “inactive”.

In the case of `C(=C/c1ccccc1)/c1ccccc1`, the Potency entry is “inactive”.

Take `FC(F)(F)C(Cl)Br` (stereo unspecified): the Potency result was “inactive”.

`Oc1ccc(Oc2ccccc2)cc1`: the Potency entry was “inactive”.

Regarding `C[C@H]1C[C@H](O)c2ccsc2S1(=O)=O`, the Potency result was “inactive”.

With `CC(=O)OC(C)c1ccccc1` (stereo unspecified), the Potency result is “inactive”.

`COCCCOc1cc(C[C@@H](C[C@H](N)[C@@H](O)C[C@H](C(=O)NCC(C)(C)C(N)=O)C(C)C)C(C)C)ccc1OC`: the Potency entry was “inactive”.

With `CCCCCCCC(=O)[O-].CCCCCCCC(=O)[O-].[Zn+2]`, the Potency entry was “inactive”.

In the case of `O=C(O)Cn1c(=O)n(Cc2ccc(Br)cc2F)c(=O)c2ccc(Cl)cc21`, the Potency entry was “inactive”.

Regarding `CCOC(=O)C(Br)c1ccccc1` (stereo unspecified), the Potency entry was “inactive”.

As to `COc1cc2nc(N(C)CCCNC(=O)C3CCCO3)nc(N)c2cc1OC` (stereo unspecified), the Potency entry was “inactive”.

For `Cc1cccc(C)c1OCC(C)N` (stereo unspecified), the Potency result is “inactive”.

As for `O=C(c1ccccc1)C1CCC1`, the Potency result is “inactive”.

With `O=C(N/N=C/c1ccc([N+](=O)[O-])o1)c1ccc(O)cc1`, the Potency result was “inactive”.

Turning to `CC(C)=O`, the Potency is 25 µM (active).

Take `Cc1ccc(Cl)c(N)c1Cl`: the Potency result is “inactive”.

Take `CC/C=C/CCCCCCCCCCOC(C)=O`: the Potency entry was “inactive”.

Take `CCCCCCCCCCCCc1ccccc1O`: the Potency is 60.3 µM (active) and 54.5 µM (active).

Regarding `C=COCC1CCC(CO)CC1` (stereo unspecified), the Potency result was “inactive”.

For the compound `Cc1ccc2c(Br)cc(Br)c(O)c2n1`, the Potency result is “inactive”.

Consider `CC(CNC1CCCCC1)OC(=O)c1ccccc1` (stereo unspecified), for which the Potency result was “inactive”.

For the compound `C[C@@H]1CN(CCCn2c3ccccc3c3ccccc32)C[C@H](C)N1`, the Potency entry is “inactive”.

Regarding `Oc1ccc(C2CNCCc3c2cc(O)c(O)c3Cl)cc1` (stereo unspecified), the Potency entry is “inactive”.

In the case of `CC(C)CCCCCCCOC(=O)c1ccc(C(=O)OCCCCCCCC(C)C)c(C(=O)OCCCCCCCC(C)C)c1`, the Potency entry is “inactive”.
